Consider 8 compounds from PubChem BioAssay (NCI).

This is part of a sample that, as a whole, favours compounds with a hit. Of some 83,000 tested, about 20% had one in any assay.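 48-hour exposure, single concentration, 96-well plates; percent growth endpoint where 0 means no net growth. Active: below 10.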 Unmarked numbers belong to inactive results. The source made the active and inactive calls.

Holding throughout (assay): NCI-60 one-dose screen, 48 h (100 = growth as untreated, 0 = no growth, -100 = all killed)
Holding throughout (conditions): 10 µM

Assay [1] deals with HCT-15 colon.
Assay [2] relates to HT29 colon.
Assay [3] relates to SNB-75 CNS.
Assay [4] deals with SNB-19 CNS.
Assay [5] has as its system U251 CNS.
Assay [6] deals with PC-3 prostate.
Assay [7] concerns SK-MEL-5 melanoma.
Assay [8] relates to UACC-62 melanoma.
In assay [9] the test system is SK-MEL-28 melanoma.
Assay [10] deals with SK-MEL-2 melanoma.
The subject of assay [11] is EKVX NSCLC.
The subject of assay [12] is SN12C renal.
In assay [13] the test system is UO-31 renal.
The subject of assay [14] is TK-10 renal.
Assay [15] concerns ACHN renal.
In assay [16] the test system is CAKI-1 renal.
The test system of assay [17] is A498 renal.
The test system of assay [18] is CCRF-CEM leukemia.
The subject of assay [19] is MOLT-4 leukemia.
Assay [20] relates to LOX IMVI melanoma.

Take `Cc1cc2nc3c4ccccc4n(CCO)c3nc2cc1C`: the growth was 71.2% in assay [1]; 98.1% in assay [2]; 73.6% in assay [3]; 87.7% in assay [4]; 64.7% in assay [5]; 57.3% in [6]. The growth in assay [7] was 81.6%; in [8], 73.8%; in assay [9], 91%; in assay [10], 101%; in assay [11], 84.5%; in assay [12] it was 43.5%. Besides, the growth in assay [13] was 28.6%; in assay [14] it was 165%; in [15], -6.25% (active); in assay [16], 55.4%; in assay [17] it was 61.6%; in assay [18], 71.6%. Further, the growth in assay [19] was 78.4%.
For the compound `Nc1nnc(-c2c[nH]c3ncccc23)c(-c2c[nH]c3ccc(Br)cc23)n1`, the growth in assay [1] is 56.5%; in assay [2], 45.1%; in [3], 28.2%; in assay [4], 40.8%; in assay [5] it was 37.5%; in assay [6], 56.9%. The growth in assay [7] is -33.5% (active); in assay [8], 33.8%; in [9] it was 54%; in assay [10] it was 23.7%; in assay [11], 53.1%; in assay [12], 45.2%. The growth in [13] is 35.6%; in assay [14] it was 44.9%; in assay [15], 35.1%; in assay [16], 23.1%; in assay [17], 48.4%; in [18] it was 39.8%. For the same compound, the growth in assay [19] was 12.7%.
For `O=C1CCC(N2Cc3c(NCc4ccc(-c5ccccc5)cc4)cccc3C2=O)C(=O)N1` (centres undefined), the growth in assay [1] is 36.4%; in assay [2], 109%; in [3], 85.9%; in assay [4], 56.2%; in [5], 49.6%; in assay [6] it was 50.4%. In addition, the growth in assay [7] was 67.3%; in assay [8], 75.5%; in [20], 80.5%; in assay [10], 101%; in [11] it was 84.2%; in [12] it was 73.8%. Moreover, the growth was 45.3% in assay [13]; 79.1% in [14]; 73.2% in assay [15]; 82.8% in [16]; 70.5% in [17]; 19.9% in [18]. In addition, the growth in assay [19] was 13.4%.
With `O=C(CSc1ccc(-c2ccc(Cl)cc2)nn1)Nc1ccc(Cl)c(C(F)(F)F)c1`, the growth in assay [1] is 25.9%; in assay [2], 40.6%; in assay [3] it was 58.6%; in assay [4] it was 71.9%; in [5] it was 73.1%; in [6], 71.9%. The growth is 55.9% in assay [7]; 32.7% in assay [8]; 47.3% in [20]; 59.7% in assay [10]; 44.3% in assay [11]; 79.3% in assay [12]. For the same compound, the growth in [14] was 66%; in assay [15], 79.3%; in assay [16], 61.3%; in assay [17], 89.9%; in assay [18], 44.9%; in [19], 11%.
In the case of `O=C(N/N=C/c1ccc(B(O)O)o1)c1[nH]c2ccc(Br)cc2c1-c1ccccc1`, the growth is 16.1% in [1]; 3.98% (active) in [2]; 98.1% in [3]; 40.7% in [4]; 10.1% in assay [5]; 19.2% in [6]. In addition, the growth in [7] is 11.5%; in assay [8], 19.4%; in assay [20], 32.9%; in assay [10], 26.5%; in assay [11], 44.3%; in [12] it was 31.2%. For the same compound, the growth in assay [13] was 42.2%; in assay [14], 64.7%; in assay [15], 44.8%; in assay [16] it was 30%; in assay [17], 76.5%; in assay [18], 3.97% (active). In addition, the growth in [19] was 16.9%.
For `COc1cc2c(cc1OC)/C(=C\c1sc(Nc3ccc(O)cc3)nc1O)C(C(=O)O)=N2`, the growth in [1] was 24.1%; in [2], 10%; in [3], -16.4% (active); in assay [4], 24.3%; in assay [5] it was 18.6%; in assay [6], 19.1%. The growth is 14.4% in [7]; 20% in assay [8]; 47.6% in assay [9]; -9.38% (active) in assay [10]; 59.9% in assay [11]; 35.4% in assay [12]. Also, the growth in assay [13] was 39.7%; in assay [14], 77.4%; in [15], 37.8%; in assay [16], 26.9%; in assay [17], 103%; in assay [18], 19.3%. The growth in assay [19] is 25.9%.
Take `N#Cc1c(NC(=O)c2cccc(C(F)(F)F)c2)sc2c1CCC(O)=C2`: the growth in assay [1] was 20.6%; in [2] it was 80.4%; in [3], 46.7%; in [4], 42.4%; in [5], 39.7%; in [6], 39%. Besides, the growth in assay [7] is -38.3% (active); in assay [8], 11.5%; in [20], 33.9%; in [10] it was -1.48% (active); in assay [11] it was 22.8%; in assay [13] it was 17.6%. In addition, the growth was 63.1% in assay [14]; 31.4% in assay [15]; 44.5% in assay [16]; 69% in assay [17]; 21.9% in assay [18]; 25.9% in assay [19].
Turning to `O=C(N/C(=C1/OCCN1Cc1ccccc1)[P+](c1ccccc1)(c1ccccc1)c1ccccc1)c1ccccc1`, the growth in assay [1] is 77.8%; in [2], 14.6%; in assay [3] it was 26.9%; in assay [4], 10.4%; in assay [5] it was 14.3%; in assay [6], 22.5%. Further, the growth is -100% (active) in assay [7]; -36.4% (active) in assay [8]; 6.07% (active) in assay [20]; 14.6% in assay [11]; 7.37% (active) in assay [12]; 83.1% in assay [13]. Besides, the growth in assay [14] was 26.1%; in [15] it was 82.6%; in [16], 79.5%; in [17], 83%; in [18] it was 13.3%; in [19], 20.6%.
